In all, about 65,000 compounds went through this assay and about 2,100 (3.2%) showed an effect of 50% or more. The median lay at about -52%. The full list was thinned out, with strong results kept by preference.
Tested on: Plasmodium falciparum
Assay: Screen against P. falciparum Asexual Blood Stage (ABS), at 5uM
Assay type: functional, Dd2
Conditions: tested at 5 uM

Structure (SMILES)	INHIBITION
Cc1cccc(C(=O)N2CC[C@@H]3[C@H]2CCC(=O)N3c2ccccc2)n1	-87%
Cc1nc2ccccc2nc1CN1CCCC1Cn1cccn1 (centres undefined)	69.3%
Cc1cc2c(cc1CN1CCCCC1CCn1ccnc1C)OCO2 (centres undefined)	67.7%
O=C([C@H]1CCCO1)N1CCCC2(COCCN(c3ccccc3)C2)C1 (some centres undefined)	25.2%
Cc1nn(C)c(N(C)C)c1CNC1CCc2c(F)cccc21 (centres undefined)	-24.9%
Cc1ncsc1C(=O)NCc1ccnc(N2CCN(C)CC2)c1	62.9%
CC(C)(CO)CCCNC(=O)NC1(c2cccc(F)c2)CC1	-79.4%
Cc1cc(C)n(C2CN(CC(O)c3ccc(S(C)(=O)=O)cc3)C2)n1 (centres undefined)	-123%
CCc1ccc(CN2CCC3(CC2)C(=O)N(C)CCN3CC2CC2)cc1	68.9%
CCSC1=Nc2c(cnn2-c2ccc(Cl)cc2)C2=NCCCN12	67.3%
CN(C)[C@H]1CCN(c2ccnc(C(=O)NCc3ccco3)c2)C1	-95.2%
Cc1n[nH]c(C)c1-c1cc(-c2cccc(O)c2)nc(N)c1C#N	-71.8%
CN(Cc1n[nH]c2c1CCCC2)c1nc2c(c(=O)[nH]1)CCNCC2	65.3%
COc1cccc2c1OCC(Cc1cc(C(=O)N3CCCC3)ccn1)C2 (centres undefined)	-9.28%
Cc1ccc(NC(=O)Cn2ncc(SCC(N)=O)c(Cl)c2=O)c(F)c1	-57.4%
CCn1nc(C)c(CN(Cc2ccccn2)Cc2ccccc2Cl)c1C	-33.9%
CC1CCCN1C1CCN(C(=O)c2cccc(F)c2)CC1 (centres undefined)	-14.6%
CC1CCN(CCNC(=O)c2ccn(-c3ccccc3)n2)CC1	24%
O=C(CCn1cccn1)N1CC[C@@H](c2ccc3ccccc3c2)[C@H](O)C1	15.7%
CN1CCCCc2c1nc1c(c2N)CCCC1	63.8%
C[C@@H]1CN(c2nc(N)nc3c2CCC3)CC[C@@]1(O)C1CCC1	68.5%
Cc1c(C)n(Cc2ccccn2)c2nc3c(c(N)c12)CCCCC3	23.7%
Cc1ccc(N2CCC3(CC2)CCN(C2CCOCC2)CC3)nn1	-77.4%
Cc1c(Cl)c(C(=O)NN2CCOCC2)nn1C	-48.6%
O=C(c1ccccn1)N1CCC2(COc3ncccc3S(=O)(=O)N2)C1 (centres undefined)	-69.3%
CCOC(=O)C1CCN(c2cc(C(=O)N3CCOCC3)nc(C)n2)CC1	-5.84%
COc1cccc(OCCNS(=O)(=O)Cc2ccccc2)c1	-91.8%

Structure (SMILES)	INHIBITION
CCNC(=O)[C@@H]1C[C@@H](N)CN1Cc1ccc(Sc2ccc(C)cc2)o1	63.9%
N[C@@H]1c2ccccc2C2(CCN(c3ncccc3C(F)(F)F)CC2)[C@H]1O	-6.42%
CCCn1nc2c(cc1=O)CN(Cc1nc(CCOC)no1)CC2	62.4%
O=C(c1ccoc1)N1CCO[C@]2(CCC[C@@H]2COCc2cccnc2)C1	-54.6%
Cc1nc(N2CCOCC2)nc2c1CN(C(=O)C(C)C)CC2	56.2%
Cc1ccc(C)c(OC2CCN(C(=O)CNc3ccccc3Cl)CC2)c1	-76.6%
CN1CCC(Oc2ccc(-n3ccnc3-c3nccn3C)cc2)CC1	-33.1%
c1ccc(CN2CCn3c(Cn4cncn4)cnc3C2)nc1	-53.9%
CC(=O)N1CCN(C(=O)Nc2ccccc2)CC2(CC(=O)N(C)C2)C1 (centres undefined)	13.6%
CC(=O)N1CCC(c2ccnc(Nc3cncnc3)n2)CC1	-18.6%
CO[C@H]1CN(Cc2cc(Cn3cncn3)c(C)cc2C)CC[C@H]1N	-28.2%
Cc1ccccc1N1CC2(CCN(c3nncs3)C2)CC1=O (centres undefined)	-152%
Cc1cc(C(=O)N2CCN(C)CC2)nn1CC(=O)NCc1cccs1	-139%
CS(=O)(=O)N1CCC2(CC1)CC(NCC1CC1)c1ccccc12 (centres undefined)	48.3%
Cc1nc(C)n(CC2CCCN2Cc2coc(-c3cccs3)n2)n1 (centres undefined)	-63.6%
c1ccc(CN2CCc3c(COCc4ccncc4)cncc3C2)nc1	-14.6%
N#Cc1cccnc1OC1CCN(S(=O)(=O)c2ccc(Br)cc2)CC1	-92.6%
COc1ccc(C(=O)CCC(=O)NCc2c(C)noc2C)cc1F	-164%
CC(C)(NCc1ccc(C#N)cc1)c1ccc2c(c1)OCO2	-0.993%
Cn1c(=O)cc(C(=O)NC(Cc2ccsc2)c2cccnc2)[nH]c1=O (centres undefined)	-41.8%
CCOc1ncnc2c1CCN(C(=O)NCc1cccnc1)CC2	-58.1%
O=C(c1csc(I)c1)N1CCc2c(ncn2C2CC2)C1	-41.85%
CNc1ncc(CN(C)C(=O)CCc2[nH]nc3c2CCCC3)cn1	-74.2%
Fc1cccc(CN2C[C@@H]3COC[C@]3(COCc3ccncc3)C2)c1	-28.5%
Cn1cc(-c2cnc3n2CCC32CCN(S(=O)(=O)C3CC3)CC2)cn1	-61.5%
CS(=O)(=O)N1Cc2ccnn2CC(C(=O)NCc2cccnc2)C1 (centres undefined)	-95.4%
Cc1ccc(C(C)N(C)Cc2nc3c(cnn3C)c(=O)[nH]2)s1 (centres undefined)	50%
